A short description of assay [1]: NCI Yeast Anticancer Drug Screen. Data for the rad50 strain (AID 155).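 Note: 0% = growth of vehicle-only cultures of the same strain.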 The conditions noted are these: S. cerevisiae rad50 strain growth inhibition; at 50.0 µM; stronger effect = higher value. Put shortly: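 Growth of the mutant yeast was measured after compound exposure and referenced to vehicle-treated cultures.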
The nature of assay [2]: NCI Yeast Anticancer Drug Screen. Data for the mec2-1 strain (AID 157). The conditions noted are these: S. cerevisiae mec2-1 strain, at 50.0 µM, stronger effect = higher value. Put shortly:
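Using mec2-1 yeast: add compound, measure growth, express inhibition versus vehicle-treated cultures.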

Assay [3] in a line: NCI Yeast Anticancer Drug Screen. Data for the sgs1 mgt1 strain (AID 161).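 Note: 0% = growth of cultures given vehicle only.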 The conditions noted are these: S. cerevisiae sgs1 mgt1 strain, at 50.0 µM, stronger effect = higher value. Put shortly:
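Yeast cells carrying a defined DNA-repair defect were exposed to test compounds. Growth inhibition was measured relative to vehicle-treated controls.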

A short description of assay [4]: NCI Yeast Anticancer Drug Screen. Data for the cln2 rad14 strain (AID 165).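 Note: 0% = growth equal to vehicle treated cultures.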 The conditions noted are these: S. cerevisiae cln2 rad14 strain, at 50.0 µM, stronger effect = higher value. In outline: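 Yeast strain cln2 rad14, bearing defects in cell cycle control and DNA repair, serves as the test system; values reflect growth inhibition compared with vehicle.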
A short description of assay [5]: NCI Yeast Anticancer Drug Screen. Data for the bub3 strain (AID 167). Conditions: S. cerevisiae bub3 mutant strain, at 50.0 µM, stronger effect = higher value. In outline: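 Whole-cell yeast assay. The mutant strain was incubated with compounds, and growth inhibition was determined by comparison with vehicle-treated cells.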
Assay [6] in a line: NCI Yeast Anticancer Drug Screen. Data for the mlh1 rad18 strain (AID 175). The conditions noted are these: S. cerevisiae mlh1 rad18 strain growth inhibition; at 50.0 µM; stronger effect = higher value. In outline:
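Steps: expose repair-defective yeast to compound; measure growth; express inhibition against vehicle-treated controls.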

SMILES strings stand for the structures. The panel holds about 79,000 compounds, 15% with a hit somewhere; the sample as a whole holds those more often. Values without a mark were called inactive. Active and inactive are the calls of the source. Cut-off read from the data, not from the text of the source: active = growth inhibition above about 70%; inactive = the rest.

`CC(=O)OC1COC(n2c(=S)n(-c3ccccc3)c(=O)c3cc(Br)ccc32)C(OC(C)=O)C1OC(C)=O` (stereo not drawn): the growth inhibition in assay [1] was 1.9%; in assay [2], -5.4%; in assay [3], 8.45%; in assay [4] it was 15.8%; in assay [5] it was -3.85%; in assay [6], -11.9%.

For the compound `CCOC(=O)/C=C(/C)N(CC)CC`, the growth inhibition is 23.9% in assay [1]; -4% in assay [2]; 12.2% in assay [3]; 11.3% in assay [4]; -5.05% in assay [5]; 19.9% in assay [6].

In the case of `CC1SCC(C)(C)NC1=O` (stereo not drawn), the growth inhibition was 3.85% in assay [1]; 5.15% in assay [2]; -3.95% in assay [3]; -8.5% in assay [4]; 5.7% in assay [5]; 0.55% in assay [6].

Consider `C=CCn1ccc(=O)nc1SCc1ccccc1`, for which the growth inhibition in assay [1] was 5.45%; in assay [2], -4.8%; in assay [3], 0.4%; in assay [4], -33.5%; in assay [5], 3.35%; in assay [6], 0.05%.

As to `Cc1ccc(C(=O)NC2CCCCC2)cc1N=NN(C)C`, the growth inhibition in assay [1] was 31.4%; in assay [2], -7.55%; in assay [3], 18.7%; in assay [4], 19.1%; in assay [5] it was 9.45%; in assay [6] it was -11.4%.

With `c1ccc(C(=C2C(=C(c3ccccc3)c3ccccc3)c3nc4ccccc4nc32)c2ccccc2)cc1`, the growth inhibition is 26.8% in assay [1]; 8.8% in assay [2]; 7% in assay [3]; 16.9% in assay [4]; -1.05% in assay [5]; 8.1% in assay [6].

For the compound `CCOC(=O)CCC1(CCC(=O)OCC)CCCCCCCCC(CCC(=O)OCC)(CCC(=O)OCC)C(=O)C1=O`, the growth inhibition is 12.9% in assay [1]; 12.3% in assay [2]; -14.7% in assay [3]; 38% in assay [4]; -4.7% in assay [5]; -1.3% in assay [6].

For `Cc1ccc(N)c(C#N)c1`, the growth inhibition is -11.8% in assay [1]; 11.7% in assay [2]; -5.7% in assay [3]; 1% in assay [4]; -5% in assay [5]; 4.65% in assay [6].

With `c1ccc(C2CCN3c4ccc5ccccc5c4NCC23)cc1` (stereo not drawn), the growth inhibition in assay [1] was 36%; in assay [2] it was 68%; in assay [3] it was 45.6%; in assay [4], 14.5%; in assay [5], 88.8% (active); in assay [6] it was 67.3%.

Take `CCOC(=O)C(NC(C)=O)C(O)c1ccc(C(C)C)cc1` (stereo not drawn): the growth inhibition is 10.8% in assay [1]; 4.4% in assay [2]; 8.45% in assay [3]; -33.7% in assay [4]; 14.8% in assay [5]; 14.7% in assay [6].

As for `CCC(C)(O)C#CC#CC(C)(O)CC` (stereo not drawn), the growth inhibition in assay [1] is 17.2%; in assay [2], -22.2%; in assay [3], 22.1%; in assay [4], 16.6%; in assay [5], -5.35%; in assay [6], 22.1%.

Turning to `NC1=NN(c2ccccc2)C(=O)C1/C(=N\NC(=O)c1cc2ccccc2cc1O)C(=O)Nc1ccc(Cl)c(Cl)c1` (stereo not drawn), the growth inhibition in assay [1] was 28.7%; in assay [2], 10%; in assay [3] it was -17.2%; in assay [4] it was 31.6%; in assay [5] it was 6.95%; in assay [6] it was 21.1%.

As for `CC(=O)NC(=O)NC1=NCCC(=O)N1CCc1c[nH]c2ccccc12`, the growth inhibition in assay [1] was 4.35%; in assay [2], -29%; in assay [3], -6.3%; in assay [4], 6.25%; in assay [5], -19.1%; in assay [6], 7.2%.

Consider `C=C(CCCC(C)OC(C)OCC)[Si](C)(C)C` (stereo not drawn), for which the growth inhibition in assay [1] was -26.2%; in assay [2] it was -52%; in assay [3], -20.6%; in assay [4] it was -7.15%; in assay [5], -23.6%; in assay [6] it was -37.9%.

Regarding `NC(=O)Oc1ccc(Cc2ccccc2)cc1`, the growth inhibition is -20.7% in assay [1]; -43.2% in assay [2]; -12.6% in assay [3]; -8.95% in assay [4]; -40.4% in assay [5]; -5.05% in assay [6].

For the compound `COc1ccc(/C=C2\CCN(C(C)=O)C2=O)cc1`, the growth inhibition in assay [1] is 2.35%; in assay [2], -2.65%; in assay [3], -7.8%; in assay [4], 2.6%; in assay [5], 3.25%; in assay [6], -10.7%.

With `CCOC(=O)CNC(=O)C(CC(C)C)NC(=O)OCc1ccccc1` (stereo not drawn), the growth inhibition in assay [1] was 6.7%; in assay [2], 7.9%; in assay [3], 28.8%; in assay [4] it was 5.25%; in assay [5], 2.8%; in assay [6], -11%.

Regarding `COc1cc(CC2c3cccc(Oc4ccc(C)cc4)c3CCN2C)ccc1Oc1ccc(C)cc1` (stereo not drawn), the growth inhibition in assay [1] was 98% (active); in assay [2] it was 98.2% (active); in assay [3] it was 98.7% (active); in assay [4], 96.5% (active); in assay [5], 97.4% (active); in assay [6] it was 98% (active).

The record behind these values is PubChem BioAssay (NCI).
